Bioassay records (PubChem BioAssay)
Hits are enriched below; roughly 1% of the tested compounds scored in any of these assays.
TSHR antag: antagonists of human thyroid stimulating hormone receptor; activity change, negative = inhibition, % at 11.5 µM; hit rate 0.2% among 330,000; AID 504810; TSHR-expressing cells, TSH-stimulated cAMP HTRF, 2 h; active compounds read low;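 active = activity change below a set negative limit, meaning inhibition stronger than a set level, cut at about -70% in these data; inconclusive = activity change between two set negative limits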; also: % is scaled to controls: 0 for no effect and ±100 for the full control effect
Target sequence (P16473 whole entry, looked up): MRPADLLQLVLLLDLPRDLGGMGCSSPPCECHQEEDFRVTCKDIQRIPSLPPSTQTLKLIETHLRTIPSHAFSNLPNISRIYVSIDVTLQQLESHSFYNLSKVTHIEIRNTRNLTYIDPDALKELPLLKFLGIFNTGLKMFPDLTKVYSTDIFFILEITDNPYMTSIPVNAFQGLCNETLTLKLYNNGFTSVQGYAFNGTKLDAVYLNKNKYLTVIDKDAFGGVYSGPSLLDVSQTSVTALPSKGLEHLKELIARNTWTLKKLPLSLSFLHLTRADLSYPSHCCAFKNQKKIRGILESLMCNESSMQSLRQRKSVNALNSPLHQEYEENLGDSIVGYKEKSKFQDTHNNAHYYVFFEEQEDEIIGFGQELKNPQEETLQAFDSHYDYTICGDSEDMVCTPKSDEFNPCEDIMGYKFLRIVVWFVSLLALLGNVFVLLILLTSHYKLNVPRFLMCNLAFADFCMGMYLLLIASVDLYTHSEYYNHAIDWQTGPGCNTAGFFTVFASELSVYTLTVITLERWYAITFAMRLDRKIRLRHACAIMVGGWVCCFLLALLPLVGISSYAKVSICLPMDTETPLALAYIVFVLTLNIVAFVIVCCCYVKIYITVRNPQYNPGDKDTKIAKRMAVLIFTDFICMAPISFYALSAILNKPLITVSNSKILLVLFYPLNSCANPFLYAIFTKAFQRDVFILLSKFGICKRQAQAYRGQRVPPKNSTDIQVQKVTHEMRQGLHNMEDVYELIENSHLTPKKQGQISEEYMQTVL
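TSHR-expressing cells, 200/well, pre-treated with compound, then stimulated with EC80 TSH (4nM final) for 2 hours at 37 deg C. cAMP measured by competitive HTRF: anti-cAMP cryptate antibody in lysis buffer plus cAMP-d2, read after 30 minutes at room temperature.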
gsp ag: activates gsp, the McCune-Albright syndrome mutation; gsp mutant cells, cAMP HTRF, 30 min; Potency, µM (highest dose often 76.9 µM), without a hit: top-dose activation (cAMP increase), actives largely listed as activators; hit rate 0.13% among 340,000; AID 624287; active = well fitted activation curve with a large enough effect; inconclusive = small, poorly fitted or top-dose-only effect, or another doubt; inactive = no such curve, though single readings can be large or run the other way; cell line not stated here;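 also: phosphodiesterase inhibitor Ro 20-1724 added with compounds to block cAMP breakdown; potency is read from the fitted curve at half-maximal effect; nearly all actives have a fitted effect of over 60% in size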
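Cells stably selected in G418 were plated at 2000/well, grown 16-24 hr, then given compounds in DMSO with the PDE inhibitor […] (300 uM solution added) for 30 min at 37C; cAMP was read by HTRF.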
RXFP1 antag: antagonists of human relaxin receptor RXFP1 | Q9HBX9 | HEK293-RXFP1, relaxin-stimulated cAMP HTRF, 30 min; active compounds read low | activity change, negative = inhibition, % at 57.5 µM | hit rate 0.59% among 350,000;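 active = activity change of -60% or lower, but not beyond a set lower limit; inconclusive = change between -60% and -40%, or beyond the set limit; inactive = change above -40%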; also: % is scaled to controls: 0 for no effect and ±100 for the full control effect
RXFP1 agonist: activates the human relaxin receptor RXFP1; Q9HBX9; HEK293T-RXFP1 cAMP TR-FRET, 30 min; response scale: percent of porcine relaxin response, buffer zero; Potency, µM (series often up to 57.5 µM), without a hit: top-dose activation, actives largely listed as activators; hit rate 0.3% among 370,000; AID 2676; active = well fitted activation curve with a large enough effect; inconclusive = small, poorly fitted or top-dose-only effect; also: potency is read from the fitted curve at half-maximal effect; % is scaled to controls: 0 for no effect and ±100 for the full control effect; nearly all actives have a fitted effect of over 60% in size
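HEK293T cells stably expressing RXFP1 were pretreated with the PDE4 inhibitor Ro 20174, exposed to compounds for 30 min at 37C, lysed, and cAMP was read by TR-FRET. Data normalized to buffer (basal) and 29 nM porcine relaxin (100%).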
gsp antag: antagonists of gsp mutant (McCune-Albright syndrome); gsp-mutant cells, cAMP HTRF, 30 min; Potency, µM (highest dose often 76.9 µM), inactives show at the top dose activity change, negative = inhibition, actives largely listed as inhibitors; hit rate 0.4% among 340,000; AID 624288; calls by dose curve; cell line not stated here;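 also: intracellular cAMP measured with PDE inhibitor Ro 20-1724 present during compound exposure; potency is read from the fitted curve at half-maximal effect; % is scaled to controls: 0 for no effect and ±100 for the full control effect; nearly all actives have a fitted effect of over 65% in size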
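G418-selected cells were plated in DMEM/10% FBS for 16-24 h at 37C, then treated with compounds plus the PDE inhibitor […] (300 uM solution added) for 30 min at 37C. Intracellular cAMP was measured by HTRF after 30 min lysis at room temperature.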
Active calls of the source: *; ? = inconclusive; · = no result given; [ ] = remark or other dose.

SMILES	TSHR antag	gsp ag	RXFP1 antag	RXFP1 agonist	gsp antag
COCCn1nnnc1C(c1ccccn1)N1CCN(c2cc(Cl)ccc2C)CC1 (stereo not drawn)	-12	-1%	-4	4%	-6%
Cc1ccc(C(=O)Oc2ccc(C(O)CNC(C)(C)C)cc2OC(=O)c2ccc(C)cc2)cc1 (stereo not drawn)	·	·	18	·	·
Cc1cc(C(=O)COC(=O)c2ccc[nH]c2=O)c(C)n1-c1ccccc1F	-13	2%	7	1%	7%
Cc1ccc(CCNC(=O)C2CC(=O)N(CCc3ccc(C)cc3)C2)cc1 (stereo not drawn)	·	·	-3	2%	·
CCS(=O)(=O)c1nc(S(=O)(=O)c2ccc(Cl)cc2)c(NCCCN2CCCC2=O)s1	18	?	26	20%	1%
CCc1ccccc1NC(=O)Nc1ccc2snnc2c1	·	·	·	2%	·
Cc1ccc2[nH]c(C)cc(=S)c2c1	14	26%[15.4 µM]	16	20µM*	·
O=C1/C(=C/c2ccc([N+](=O)[O-])cc2)Oc2cc(O)ccc21	-32	1%[15.4 µM]	-6	-1%	22µM*
Cc1cccn2c(=O)c(/C=C3\SC(=S)NC3=O)c(NCCCN3CCOCC3)nc12	19	10µM*	9	5µM*	16%
CCc1ccc(NC(=O)C2CCN(S(=O)(=O)c3c(C)noc3/C=C/N(C)C)CC2)cc1	-1	-1%	-62*	2%	-9%
Cc1csc2ncc(C(=O)NC(C)c3ccccc3)c(=O)n12 (stereo not drawn)	-5	18µM*	5	10%	-2%
CCc1c(C)sc2c1CCN(C(=O)Nc1ccc(F)c(Cl)c1)C2c1ccc(F)cc1 (stereo not drawn)	·	·	-19	0%	·
CCOc1ccc(/C=C2\SC(=S)NC2=O)cc1OC	-25	-26%	-73*	1%	?
COc1ccc(CCNC(=O)c2cccc3c2C(=O)N(C2CCCCC2)C3)cc1OC	-78*	-21%	-35	-1%	-23%
CCC(Sc1nc2nccnc2c(=O)n1Cc1ccccc1Cl)C(=O)NC1CCCCC1 (stereo not drawn)	·	·	-1	-1%	·
CC(C)(C)C(=O)NC(=S)NNC(=O)C(c1ccccc1)c1ccccc1	-10	-3%	-94*	0%	-1%
CCCCOc1ccc(C(=O)N2CCN(CCc3ccccn3)CC2)cc1	·	·	4	-2%	·
CCOC(=O)c1c(NC(=O)c2cc3ccccc3c(=O)o2)sc2c1CCC(C(C)(C)C)C2 (stereo not drawn)	·	·	·	1%	·
COc1ccccc1NC(=O)c1ccccc1NC(=O)c1ccccc1	·	·	-13	1%	·
O=C(C1CCCCC1)N(Cc1cccnc1)c1nc2c(F)cc(F)cc2s1	·	·	-102*	2%	·
O=C(O)CSc1ccnc2cc(Cl)ccc12	-22	20%[15.4 µM]	20	13µM*	21%
O=C(NCCc1ccccc1)c1cccc2c1C(=O)N(C1CCCCC1)C2	-5	?	-14	-3%	-5%
COc1ccc(CNC(=O)c2cc3c(=O)n4cccc(C)c4nc3n(CC3CCCO3)c2=N)cc1 (stereo not drawn)	1	2.2µM*	10	?	5%
N#CCNC(=O)C1c2ccccc2Oc2ccccc21	-7	-7%[15.4 µM]	17	0%	3%
CCn1c(/C=C/c2cc[n+](C)cc2)nc2ccccc21	8	?	27	28µM*	20%
SMILES	TSHR antag	gsp ag	RXFP1 antag	RXFP1 agonist	gsp antag
CCOc1ccccc1CN1CCc2nc(N3CCN(c4ccccc4F)CC3)ncc2C1	·	·	-60*	6%	·
CCOc1ncccc1C(=O)OC(C)C(=O)NC(=O)NC1CCCCC1 (stereo not drawn)	-7	6.3µM*	-14	-1%	7%
CC1(C)OC(=O)C(=Cc2ccc(-c3ccc(S(N)(=O)=O)cc3)o2)C(=O)O1	-1	10%	-105*	1%	?
CCCCc1nc2cc(C(=O)NCc3cn(C)nc3C)ccc2o1	-19	7%	8	3%	35µM*
O=C(NCCS(=O)(=O)N1CCN(c2ccccc2)CC1)C(c1ccccc1)c1ccccc1	·	·	-23	2%	·
C=CC[n+]1c(-c2ccc(C)cc2)csc1Nc1c(C)n(C)n(-c2ccccc2)c1=O	-6	0%[15.4 µM]	?	4%	-6%
Cc1cc(Cl)c(S(N)(=O)=O)cc1OCC(=O)NC1CCCCC1	12	-48%	-2	0%	5%
COc1ccc(NC(=O)CSc2ccc3nnc(-c4cccnc4)n3n2)cc1OC	30	?	10	18µM*	4%
CCC(=O)Nc1cccc(NC(=O)CSc2nc3c(c(=O)n(C)c(=O)n3C)n2C)c1	7	26%[15.4 µM]	15	?	4%
Cc1ccc(C)c(N(C)C(=O)c2ccc3c(=O)n4c(nc3c2)CCCCC4)c1	21	-2%	-102*	-3%	-6%
COc1ccc(C(=O)Oc2c(Sc3ccc(C)cc3)c(C)nn2C(C)(C)C)c(OC)c1	·	·	·	-3%	·
CC(C)n1ncc2c(C(=O)NCC(=O)Nc3ccccc3Br)cc(C3CC3)nc21	25	27%	-88*	-3%	-16%
c1ccc2c(c1)CCc1ccccc1N2	·	·	-17	·	·
Cc1nc2c(C(=O)NCCc3ccc(Cl)cc3)cnn2c(C)c1Cc1ccc(F)cc1	·	·	-61*	-1%	·
Cc1nc(SC(C)C(=O)NCC2CCCO2)c2cc(-c3ccccc3)sc2n1 (stereo not drawn)	-10	-5%[15.4 µM]	-69*	1%	-30%
Cc1ccc(CNC(=O)c2c[nH]c3ccc(S(=O)(=O)Nc4ccc(C(C)C)cc4)cc3c2=O)cc1	·	·	-29	-2%	·
COc1ccc(N2CC(NC(=O)Cc3cccs3)CC2=O)cc1OC (stereo not drawn)	·	·	·	0%	·
CC(C)N1C(=O)S/C(=C/c2ccc3c(c2)n(C)c(=O)n3C)C1=O	-12	?	1	8%	5%
CS(=O)(=O)N(CC(=O)N1CCOCC1)c1cccc(F)c1	-93*	6%[15.4 µM]	12	1%	1%
CC1CCc2c(sc(NC(=O)c3cc(-c4ccc(Br)cc4)on3)c2C(N)=O)C1 (stereo not drawn)	·	·	5	1%	·
Cc1ccc(S(=O)(=O)N2CCN(C(=O)CNC(=O)c3sc4ccccc4c3Cl)CC2)cc1	2	11µM*	-14	8%	-33%
Fc1ccc(-n2c(-c3ccc4c(c3)OCO4)n[nH]c2=S)cc1Cl	-8	?	-25	4%	1%
O=C(CN1CCCCCC1)Nc1ccc(Oc2ccccc2)cc1	5	14%	-64*	0%	2%
CCS(=O)(=O)c1nc(S(=O)(=O)c2ccc(C)cc2)c(N2CC(C)OC(C)C2)s1 (stereo not drawn)	15	?	-15	28µM*	4%
O=C(O)/C=C/C(=O)Nc1ccc(C2(c3ccc(NC(=O)/C=C/C(=O)O)cc3)c3ccccc3-c3ccccc32)cc1	-86*	-19%	-61*	0%	1%
CC(C(O)c1ccccc1)N(C)CCOC(c1ccccc1)c1ccccc1 (stereo not drawn)	·	·	-31	·	·
O=C(CCCSc1ccc(Cl)cc1)Nc1cc(S(=O)(=O)N2CCOCC2)ccc1O	-18	-28%	-8	0%	32µM*
